Data from ChEMBL document CHEMBL3433997, “St. Jude Leishmania screening dataset” (2016).

Tests used:
Type in all cases: functional
[1] = molecular target: Solute carrier family 2, facilitated glucose transporter member 1 (Homo sapiens) (UniProt P11166); assay: ST_JUDE_LEISH: Cytotoxicity at 2uM final concentration against transgenic Leishmania Mexicana promastigotes LmGLUT1 that are glucose transport deficient and complemented with the human glucose transporter GLUT1. Activity is measured by DNA content using SYBR green in vitro
[2] = molecular target: Hexose transporter 1 (Plasmodium falciparum) (UniProt O97467); assay: ST_JUDE_LEISH: Cytotoxicity at 2uM final concentration against transgenic Leishmania Mexicana promastigotes LmPfHT that are glucose transport deficient and complemented with the Plasmodium falciparum hexose transporter. Activity is measured by DNA content using SYBR green in vitro
[3] = molecular target: Glucose transporter (Leishmania mexicana) (UniProt O61059); assay: ST_JUDE_LEISH: Cytotoxicity at 2uM final concentration against transgenic Leishmania Mexicana promastigotes LmGT2 that are glucose transport deficient and complemented with the L. Mexicana glucose transporter 2. Activity is measured by DNA content using SYBR green in vitro

Sequence of Solute carrier family 2, facilitated glucose transporter member 1 (Homo sapiens) (P11166 whole entry): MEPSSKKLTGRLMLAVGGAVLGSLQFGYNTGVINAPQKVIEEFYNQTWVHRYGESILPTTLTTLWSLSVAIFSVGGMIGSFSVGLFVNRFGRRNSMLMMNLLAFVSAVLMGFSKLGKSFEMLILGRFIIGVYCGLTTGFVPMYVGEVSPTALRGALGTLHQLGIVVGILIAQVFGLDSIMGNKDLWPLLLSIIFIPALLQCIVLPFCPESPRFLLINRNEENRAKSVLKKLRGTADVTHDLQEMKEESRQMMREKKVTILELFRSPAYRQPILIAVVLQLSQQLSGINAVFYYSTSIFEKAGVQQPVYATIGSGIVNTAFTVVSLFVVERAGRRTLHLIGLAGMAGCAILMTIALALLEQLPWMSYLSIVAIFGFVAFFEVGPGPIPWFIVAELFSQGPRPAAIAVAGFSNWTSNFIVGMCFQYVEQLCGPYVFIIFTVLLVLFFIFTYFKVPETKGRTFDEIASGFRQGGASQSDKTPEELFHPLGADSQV

Structure (SMILES)	inhibition [1] [%]	inhibition [2] [%]	inhibition [3] [%]
COC(=O)/C=C/c1ccc(CC(C)NCC(O)c2cccc(Br)c2)cc1 (stereo unspecified)	1.85	0.16	0.91
COc1c(F)cc(CC(C)NCC(O)c2cccc(Cl)c2)cc1F (stereo unspecified)	-0.28	-0.81	-3.56
O=C(/C=C/c1ccc(Cl)c(Cl)c1)NC1CCC(N2CCC(c3c[nH]c4ccc(O)cc34)CC2)CC1 (stereo unspecified)	1.81	1.52	2.5
Cc1c2ccncc2c(C)c2c1[nH]c1ccccc12	17.5	20.9	14.7
O=C(/C=C/c1ccc(Cl)c(Cl)c1)NCC1CCCC(CN2CCC(c3c[nH]c4ccccc34)CC2)C1 (stereo unspecified)	2.54	3.43	0.26
CC[C@H]1CN2CC[C@H]1C[C@@H]2[C@H](O)c1ccnc2ccc(O)cc12	-0.84	-0.85	0.24
NCc1cccc(-c2cccc(CN(C(=O)Nc3ccccc3)C3CCN(Cc4ccccc4)CC3)c2)c1	7.36	6.75	6.25
CC[C@H]1CN2CCc3cc(OC)c(OC)cc3[C@@H]2C[C@@H]1C[C@H]1NCCc2c1cc(OC)c(OC)c2Br	88	86.6	84.7
CCCc1c(C(=O)NC2CCC(CN3CCC(c4c[nH]c5ccccc45)CC3)CC2)cnn1-c1ccc(Cl)cc1 (stereo unspecified)	-0.47	-1.46	-1.49
CC[C@H]1CN2CC[C@H]1C[C@H]2[C@H](O)c1cc(N2CCCC(C(=O)N(CC)CC)C2)nc2ccc(OC)cc12 (stereo partly specified)	1.75	2.21	0.33
N#Cc1ccc(N(CC(=O)NCCc2ccc(F)cc2)CC2CC2)c2ccccc12	-0.35	-0.59	1.47
CCCCCCCN1C2CCC1CC(CCOc1ccnc3ccc(OC)cc13)C2 (stereo unspecified)	11.4	8.68	11
